In ChEMBL document CHEMBL1201862, “PubChem BioAssay data set” (2004) one finds Potency data, which are given here for 6 compounds.

Hit rate of the full screen: of about 360,000 compounds, about 11,000 (3.1%) were called active. Not shown: some 4% with an inconclusive outcome. This is one part of a sample in which actives are shown more often than they occur. No cut-off for these calls is given here.

The assay deals with Thioredoxin glutathione reductase (Schistosoma mansoni) (UniProt Q962Y6). Kind of assay: qHTS Assay for the Inhibitors of Schistosoma Mansoni Peroxiredoxins. [Related pubchem assays: 1011 (Confirmation Concentration-Response Assay for Inhibitors of the Schistosoma mansoni Redox Cascade ), 448 (Schistosoma Mansoni Peroxiredoxins (Prx2) and thioredoxin glutathione reductase (TGR) coupled assay)]. Type of assay: functional.
In the case of `Cl.N[C@@H](CCC(=O)O)C(=O)O`, the Potency is 5.01 µM (active). As for `Cc1c(C(=O)N2CCCCC2)c(S(=O)(=O)NCCc2ccc(Cl)cc2)c(C)n1C`, the entry is “inactive”; as for `Cc1ccc(CNC(=O)C(=O)NCC2OCCN2S(=O)(=O)c2ccc3c(c2)OCCO3)cc1` (stereo unspecified), 631 µM (active). Next, `Cc1ccc(CNC(=O)C(NS(=O)(=O)c2cccc3nsnc23)C(C)C)cc1` (stereo unspecified): “inactive”; `Nc1c2c(nn1-c1ccc(C(=O)O)cc1)CNC2`: “inactive”; `CC(=O)N1CCc2cc(S(=O)(=O)Nc3ccc(C)cc3)ccc21`: 316 µM (active).
